PubChem BioAssay AID1159580 (chemical genetic matrix, 2015)
Several values for one entry are separate records, joined by “and”; a condition that tells them apart may be missing. Equal entries are not always repeated. Out of some 5,500 compounds screened, about 2,000 (36%) were called active. About 18% were inconclusive and are not listed. Rule as the data show it: active = normalized growth mostly below about 0.91 (no sharp cut-off); inconclusive = no clear call, values can overlap the other calls; inactive = mostly above about 0.92. Some of the results follow.

Experiment: chemical genetic growth profiling, strain panel (AID 1159580);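 also: tested at 20 µM; growth read once vehicle control cultures reached saturation at 30 °C; 1 = growth at the plate median or of vehicle wells; lower values mean less growth of the strain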
Settings: S. cerevisiae deletion strains, growth OD

Measured: normalized growth

CC(C)c1cc2c(c(O)c1O)[C@@]1(C(=O)O)CCCC(C)(C)C1CC2 (stereo partly specified)
active: locus YAL026C, strain drs2, stronger effect = lower value 0.835 | locus YAL030W, strain snc1, stronger effect = lower value 0.917 | locus YBR009C, strain hhf1, stronger effect = lower value 0.775 | locus YCL011C, strain gbp2, stronger effect = lower value 0.908 | locus YCL016C, strain dcc1, stronger effect = lower value 0.886 | locus YDL192W, strain arf1, stronger effect = lower value 0.874 | locus YDR392W, strain spt3, stronger effect = lower value 0.24 | locus YER155C, strain BEM2 (second series), stronger effect = lower value 0.697 | locus YGL173C, strain kem1, stronger effect = lower value 0.885 | locus YGR229C, strain SMI1, stronger effect = lower value 0.207 | locus YHR013C, strain ard1, stronger effect = lower value 0.705 | locus YHR030C, strain SLT2, stronger effect = lower value 0.903 and 0.663 | locus YHR079C, strain IRE1, stronger effect = lower value 0.341 | locus YJL095W, strain BCK1 (second series), stronger effect = lower value 0.86 | locus YJL164C, strain tpk1, stronger effect = lower value 0.908 | locus YJL166W, strain qcr8, stronger effect = lower value 0.462 | locus YKL085W, strain MDH1 (second series), stronger effect = lower value 0.913 | locus YKL085W, strain MDH1, stronger effect = lower value 0.913 | locus YKR001C, strain vps1, stronger effect = lower value 0.866 | locus YLL041C, strain sdh2, stronger effect = lower value 0.664 | locus YLR027C, strain aat2, stronger effect = lower value 0.884 | locus YLR113W, strain HOG1, stronger effect = lower value 0.434 | locus YLR221C, strain rsa3, stronger effect = lower value 0.792 | locus YLR258W, strain gsy2, stronger effect = lower value 0.859 | locus YLR262C, strain YPT6 (second series), stronger effect = lower value 0.552 | locus YLR262C, strain YPT6, stronger effect = lower value 0.546 | locus YLR320W, strain mms22, stronger effect = lower value 0.809 | locus YLR418C, strain cdc73, stronger effect = lower value 0.642 | locus YMR058W, strain fet3, stronger effect = lower value 0.815 | locus YMR125W, strain sto1, stronger effect = lower value 0.827 | locus YMR205C, strain PFK2, stronger effect = lower value 0.873 | locus YMR307W, strain GAS1, stronger effect = lower value 0.472 | locus YNL071W, strain lat1, stronger effect = lower value 0.207 | locus YNL271C, strain bni1, stronger effect = lower value 0.908 | locus YNL298W, strain CLA4, stronger effect = lower value 0.874 | locus YOR070C, strain gyp1, stronger effect = lower value 0.92 | locus YOR231W, strain MKK1, stronger effect = lower value 0.394 | locus YPL051W, strain arl3, stronger effect = lower value 0.897 | locus YPL240C, strain hsp82, stronger effect = lower value 0.614 | locus YPL241C, strain CIN2, stronger effect = lower value 0.914 | locus YPL256C, strain CLN2, stronger effect = lower value 0.421
inactive: locus YAL021C, strain ccr4, stronger effect = lower value 0.988 | locus YBL061C, strain skt5, stronger effect = lower value 0.953 | locus YBR021W, strain FUR4, stronger effect = lower value 1.01 | locus YBR023C, strain chs3, stronger effect = lower value 0.956 | locus YBR171W, strain sec66, stronger effect = lower value 0.975 | locus YBR229C, strain ROT2, stronger effect = lower value 1.01 | locus YBR231C, strain swc5, stronger effect = lower value 0.969 | locus YBR279W, strain paf1, stronger effect = lower value 0.948 | locus YCL029C, strain bik1, stronger effect = lower value 1.01 | locus YCL061C, strain MRC1, stronger effect = lower value 0.954 | locus YCL069W, strain vba3, stronger effect = lower value 0.998 | locus YCR088W, strain abp1, stronger effect = lower value 0.991 | locus YDL005C, strain med2, stronger effect = lower value 1 | locus YDL035C, strain GPR1, stronger effect = lower value 0.943 | locus YDL040C, strain nat1, stronger effect = lower value 0.99 | locus YDL074C, strain BRE1, stronger effect = lower value 0.946 | locus YDL101C, strain DUN1, stronger effect = lower value 1.01 | locus YDL134C, strain PPH21, stronger effect = lower value 0.993 | locus YDL185W, strain tfp1, stronger effect = lower value 0.998 | locus YDR001C, strain nth1, stronger effect = lower value 0.997 | locus YDR069C, strain doa4, stronger effect = lower value 0.923 | locus YDR101C, strain arx1, stronger effect = lower value 1.02 | locus YDR137W, strain rgp1, stronger effect = lower value 0.876 | locus YDR150W, strain NUM1, stronger effect = lower value 0.929 | locus YDR159W, strain sac3, stronger effect = lower value 0.902 | locus YDR162C, strain NBP2, stronger effect = lower value 0.851 | locus YDR195W, strain ref2 0.979 | locus YDR297W, strain sur2, stronger effect = lower value 0.982 | locus YDR318W, strain mcm21, stronger effect = lower value 0.959 | locus YDR334W, strain swr1, stronger effect = lower value 1 | locus YDR335W, strain msn5, stronger effect = lower value 0.988 | locus YDR388W, stronger effect = lower value 1 | locus YDR502C, strain sam2, stronger effect = lower value 0.972 | locus YEL003W, strain gim4, stronger effect = lower value 0.94 | locus YEL037C, strain rad23, stronger effect = lower value 0.992 | locus YEL061C, strain CIN8 (second series), stronger effect = lower value 0.993 | locus YEL061C, strain CIN8, stronger effect = lower value 0.968 | locus YER015W, strain faa2, stronger effect = lower value 0.987 | locus YER016W, strain bim1, stronger effect = lower value 0.971 | locus YER110C, stronger effect = lower value 1.03 | locus YER111C, strain swi4, stronger effect = lower value 0.975 | locus YER155C, strain BEM2, stronger effect = lower value 1.04 | locus YER167W, strain BCK2, stronger effect = lower value 0.981 | locus YFR010W, strain ubp6, stronger effect = lower value 0.944 | locus YGL078C, strain dbp3, stronger effect = lower value 0.957 | locus YGL086W, strain mad1, stronger effect = lower value 0.94 | locus YGL167C, strain pmr1, stronger effect = lower value 0.978 | locus YGL227W, strain vid30, stronger effect = lower value 1 | locus YGL240W, strain doc1, stronger effect = lower value 0.938 | locus YGL248W, strain PDE1, stronger effect = lower value 0.962 | locus YGL253W, strain hxk2, stronger effect = lower value 0.976 | locus YGR078C, strain PAC10, stronger effect = lower value 0.873 | locus YGR135W, strain pre9, stronger effect = lower value 0.969 | locus YGR252W, strain gcn5, stronger effect = lower value 0.903 | locus YHR027C, strain rpn1, stronger effect = lower value 0.956 | locus YHR079C, strain IRE1 (second series), stronger effect = lower value 1 | locus YHR094C, strain hxt1, stronger effect = lower value 1.01 | locus YHR129C, strain ARP1, stronger effect = lower value 0.921 | locus YHR142W, strain chs7, stronger effect = lower value 0.969 | locus YHR200W, strain rpn10, stronger effect = lower value 0.984 | locus YIL066C, strain RNR3, stronger effect = lower value 0.937 | locus YIL073C, strain SPO22, stronger effect = lower value 0.936 | locus YIL125W, strain kgd1, stronger effect = lower value 0.958 | locus YIR030C, strain dcg1, stronger effect = lower value 1.01 | locus YJL092W, strain hpr5, stronger effect = lower value 0.98 | locus YJL115W, strain asf1, stronger effect = lower value 1.01 | locus YJL129C, strain trk1, stronger effect = lower value 1.04 | locus YJL134W, strain LCB3, stronger effect = lower value 1.02 | locus YJL154C, strain vps35, stronger effect = lower value 1 | locus YJL168C, strain set2, stronger effect = lower value 1.01 | locus YJL187C, strain SWE1 (second series), stronger effect = lower value 0.973 | locus YJL187C, strain SWE1, stronger effect = lower value 0.972 | locus YJR043C, strain POL32, stronger effect = lower value 0.982 | locus YJR066W, strain TOR1, stronger effect = lower value 0.84 | locus YJR075W, strain HOC1, stronger effect = lower value 0.947 | locus YKL009W, strain mrt4, stronger effect = lower value 0.95 | locus YKL068W, stronger effect = lower value 1.02 | locus YKL160W, strain elf1, stronger effect = lower value 0.957 | locus YKR026C, strain gcn3, stronger effect = lower value 0.994 | locus YKR091W, strain srl3, stronger effect = lower value 0.988 | locus YLL001W, strain dnm1, stronger effect = lower value 0.984 | locus YLL026W, stronger effect = lower value 0.932 | locus YLR039C, strain RIC1, stronger effect = lower value 0.831 | locus YLR058C, strain SHM2, stronger effect = lower value 1 | locus YLR102C, strain apc9, stronger effect = lower value 1.01 | locus YLR268W, strain sec22, stronger effect = lower value 0.901 | locus YLR330W, strain CHS5, stronger effect = lower value 0.944 | locus YLR342W, strain FKS1 (second series), stronger effect = lower value 0.84 | locus YLR342W, strain FKS1, stronger effect = lower value 0.968 | locus YLR357W, strain rsc2, stronger effect = lower value 0.949 | locus YLR370C, strain arc18, stronger effect = lower value 0.974 | locus YLR371W, strain rom2, stronger effect = lower value 0.976 | locus YLR384C, strain iki3, stronger effect = lower value 1 | locus YML016C, strain PPZ1, stronger effect = lower value 0.994 | locus YML032C, strain rad52, stronger effect = lower value 0.993 | locus YML120C, strain ndi1, stronger effect = lower value 0.984 | locus YML124C, strain tub3, stronger effect = lower value 1.01 | locus YMR078C, strain ctf18, stronger effect = lower value 1 | locus YMR129W, stronger effect = lower value 0.99 | locus YMR223W, strain ubp8, stronger effect = lower value 0.964 | locus YMR231W, strain pep5, stronger effect = lower value 0.97 | locus YNL067W, strain RPL9B, stronger effect = lower value 0.972 | locus YNL153C, strain GIM3, stronger effect = lower value 0.985 | locus YNL183C, strain NPR1, stronger effect = lower value 0.9 | locus YNL209W, strain ssb2, stronger effect = lower value 0.962 | locus YNL233W, strain BNI4, stronger effect = lower value 0.955 | locus YNL248C, strain rpa49, stronger effect = lower value 0.98 | locus YNL250W, strain rad50, stronger effect = lower value 1.01 | locus YNL307C, strain MCK1, stronger effect = lower value 0.956 | locus YNL322C, strain KRE1 (second series), stronger effect = lower value 1.03 | locus YNR049C, strain mso1, stronger effect = lower value 0.997 | locus YNR052C, strain pop2, stronger effect = lower value 0.973 | locus YOL012C, strain htz1 0.721 | locus YOL147C, strain pex11, stronger effect = lower value 1.04 | locus YOR001W, strain rrp6, stronger effect = lower value 0.992 | locus YOR061W, strain CKA2, stronger effect = lower value 1 | locus YOR069W, strain VPS5, stronger effect = lower value 0.998 | locus YOR080W, strain dia2, stronger effect = lower value 0.987 | locus YOR083W, strain WHI5, stronger effect = lower value 0.965 | locus YOR106W, strain vam3, stronger effect = lower value 0.871 | locus YOR136W, strain idh2, stronger effect = lower value 1 | locus YOR144C, strain elg1, stronger effect = lower value 1.01 | locus YOR184W, strain ser1, stronger effect = lower value 0.964 | locus YOR265W, strain rbl2, stronger effect = lower value 0.982 | locus YOR270C, strain vph1, stronger effect = lower value 0.954 | locus YOR290C, strain snf2, stronger effect = lower value 0.945 | locus YOR316C, strain cot1, stronger effect = lower value 1.02 | locus YPL078C, strain atp4, stronger effect = lower value 1.01 | locus YPL106C, strain sse1, stronger effect = lower value 0.968 | locus YPR119W, strain clb2, stronger effect = lower value 1.03 | locus YPR141C, strain kar3, stronger effect = lower value 0.992 | locus YPR163C, strain tif3, stronger effect = lower value 0.964 | locus YPR167C, strain met16, stronger effect = lower value 1 | strain wtn01, stronger effect = lower value 0.936
0.962 (inactive) and 0.657 (active): locus YJL095W, strain BCK1, stronger effect = lower value
